Screening results deposited in PubChem by National Center for Advancing Translational Sciences (NCATS).
HT1080NT lethal: kills 2HG-producing HT-1080-NT fibrosarcoma cells. Potency, µM (series often up to 46.1 µM), for the others: at the top dose activity, negative = less viability, actives largely listed as cytotoxic. AID 686970. HT-1080-NT fibrosarcoma viability, CellTiter-Glo ATP luminescence, 48 h. 1.6% of 360,000 active;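 note: NT is the 2HG producing partner of a matched IDH1 knockdown line; 0% = DMSO-treated cells and -100% = media-only wells without cells; nearly all actives have a fitted effect of over 55% in size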
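750 cells/well, RPMI + 5% FBS; 2 h settle, compound pin-transfer, 48 h at 37 degrees C. CellTiter-Glo 10 min RT, luminescence. Normalized to DMSO and media-only wells.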
HepG2 viability: HepG2 cytotoxicity, counter-screen for TGF-b inhibitors; AID 588856; HepG2 CAGA-GFP viability, ATP luminescence, 18 h; 0.76% of 410,000 active; Potency, µM (titrated, usually from 46.1 µM), inactives show at the highest dose activity change, negative = cytotoxicity, most hits filed as cytotoxic
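HepG2 CAGA-GFP cells (1000/well, DMEM with 1% FBS) received compound, then TGF-beta at 500 pg/mL final, and were incubated 18 hours at 37 degrees C. Viability was read by CellTiter-Glo luminescence. Media-only wells were set as complete cell-killing and DMSO as no toxicity.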
TDP1 cell CPT: DT40-hTDP1 cell growth loss with CPT; 12% of 420,000 active; Potency, µM (top dose mostly 46.2 µM), inactives show at the highest dose activity change, negative = growth inhibition, usual class: inhibitors; AID 686979; chicken DT40 Tdp1-/-;hTDP1 cells + 20 nM CPT, ATP luminescence, 48 h; note: % is set by controls: 0 for no effect and ±100 for the full control effect; nearly all actives have a fitted effect of over 55% in size
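Cell growth measured by CellTiter-Glo luminescence after a minimum 48 h, 37 C compound exposure with 20 nM CPT in Tdp1-knockout DT40 cells stably expressing hTDP1, seeded 400/well; qHTS titration format.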
HT1080 IDH1KD tx: HT-1080 IDH1 knockdown cell toxicity (counter line). HT-1080 IDH1 knockdown viability, ATP luminescence, 48 h. Potency, µM (series often up to 46.1 µM), without a hit: at the highest dose activity, negative = toxicity, usual class: cytotoxic. 2% of 360,000 active. AID 686971;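 note: 0% = DMSO wells and -100% = cell-free medium wells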
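After a 2 h attachment period, IDH1KD HT-1080 cells took pin-transferred compound for 48 h at 37 °C; ATP-based luminescence after 10 min room-temperature reagent incubation reported viability.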
TGFb inhibitor: blocks TGF-b signaling; 1.2% of 410,000 active; HepG2 CAGA-GFP TGF-b/SMAD3 reporter, GFP fluorescence, 18 h; TGF-beta stimulated, 500 pg/mL final; Potency, µM (highest dose often 46.1 µM), for inactives: top-dose activity, negative = inhibition, most hits filed as inhibitors; AID 588855; note: % is set by controls: 0 for no effect and ±100 for the full control effect; nearly all actives have a fitted effect of over 65% in size
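TGF-beta reporter screen: HEPG2 CAGA-GFP, 1% FBS, 500 pg/mL TGF-beta final, 18 h; per-cell GFP summed per well; curves fitted and categorized by class.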
TDP1 cell noCPT: qHTS for Inhibitors of human tyrosyl-DNA phosphodiesterase 1 (TDP1): qHTS in cells in absence of CPT; DT40 Tdp1-/- hTDP1 cells, no CPT, ATP luminescence, 48 h; AID 686978, 2013; 15% of 420,000 active; Potency, µM (top dose mostly 46.2 µM), without a hit: at the top dose activity change, negative = growth inhibition, most hits filed as inhibitors; note: % is set by controls: 0 for no effect and ±100 for the full control effect; nearly all actives have a fitted effect of over 55% in size
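Growth of hTDP1-complemented DT40 Tdp1-knockout cells is measured by ATP luminescence after at least 48 hr compound exposure at 37 °C, with DMSO substituting for the 20 nM CPT used in the parallel screen.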
Numbers without * were called inactive; [ ] = remark or other dose. Hits are enriched below; roughly 17% of the tested compounds scored in any of these assays. Calls come from the whole dose curve; as a rule, active = well fitted curve in the direction sought with a large enough effect; inconclusive = small, poorly fitted or top-dose-only effect, or another doubt; inactive = no such curve, though single readings can be large; an effect the other way counts as inactive or inconclusive. Potency is the fitted concentration of half-maximal effect.

CCNC(=O)C1(C)CCN(C(=O)c2c(F)cccc2F)C1 (stereo not drawn) was read as HT1080NT lethal 15%, HepG2 viability 8%, TDP1 cell CPT -4%, HT1080 IDH1KD tx 21%, TGFb inhibitor 11% and TDP1 cell noCPT -6%.
For CCCCN(C)CCN1C(=O)C2C(C(=O)Nc3cccc(OC)c3)C3C=CC2(O3)C1C(=O)NC1CCCCC1C (stereo not drawn) the results were HT1080NT lethal -2%, HepG2 viability -29%, TDP1 cell CPT -8%, HT1080 IDH1KD tx -11%, TGFb inhibitor -19% and TDP1 cell noCPT inconclusive.
`CC(C)n1nnnc1C1c2ccccc2C(=O)N1C1CC1` (stereo not drawn) gave HT1080NT lethal -2%, TDP1 cell CPT -14%, HT1080 IDH1KD tx 4% and TDP1 cell noCPT -4%.
For COc1ccc(NS(=O)(=O)c2ccc(C(=O)N(C)Cc3cccs3)cc2)cc1 the results were HT1080NT lethal -11%, HepG2 viability -10%, TDP1 cell CPT inconclusive, HT1080 IDH1KD tx -4%, TGFb inhibitor -8% and TDP1 cell noCPT inconclusive.
Cc1nc(NCc2cccc3c2OCO3)sc1-c1ccn(CC2CCCN(C)C2)n1 (stereo not drawn) was read as TDP1 cell CPT -5%[9.04 µM] and TDP1 cell noCPT -8%.
`O=C(NCCc1ccc(Cl)cc1)c1cc(-c2ccccn2)nc2ccccc12` gave HT1080NT lethal 3%, HepG2 viability -26%, TDP1 cell CPT inconclusive, HT1080 IDH1KD tx 8%, TGFb inhibitor inconclusive and TDP1 cell noCPT inconclusive.
`CCN(CC)S(=O)(=O)c1cc(NC(=O)Cn2ncc(Cl)c(Cl)c2=O)ccc1C` gave HT1080NT lethal 10µM*, HepG2 viability 1%, TDP1 cell CPT 3.7µM*, HT1080 IDH1KD tx 7.3µM*, TGFb inhibitor -18% and TDP1 cell noCPT 2.3µM*.
Cc1nnc(NC(=O)Nc2cccc(Cl)c2)s1 was read as HT1080NT lethal -11%, HepG2 viability -16%, TDP1 cell CPT inconclusive, HT1080 IDH1KD tx -16%, TGFb inhibitor -13% and TDP1 cell noCPT 13µM*.
CCN1CCN(C(=O)c2ccc(CS(=O)(=O)Cc3ccccc3Cl)o2)CC1 was read as HT1080NT lethal -1%, HepG2 viability 1%, TDP1 cell CPT 0%, HT1080 IDH1KD tx 6%, TGFb inhibitor -7% and TDP1 cell noCPT 1%.
`CCCN1CNc2c(c(=O)[nH]c(=S)n2CCc2cccc(Cl)c2)C1` gave HT1080NT lethal 3%, TDP1 cell CPT inconclusive, HT1080 IDH1KD tx 13% and TDP1 cell noCPT inconclusive.
`Cc1cc(/C=N/n2cnnc2)c(C)n1-c1ccccc1` gave HT1080NT lethal -1%, HepG2 viability -6%, TDP1 cell CPT -25%, HT1080 IDH1KD tx 3%, TGFb inhibitor -31% and TDP1 cell noCPT -10%.
Screening CNC(=S)N/N=C/c1cn(CCOc2cccc(OC)c2)c2ccccc12 returned HT1080NT lethal -16%, HepG2 viability -26%, TDP1 cell CPT 8.2µM*, HT1080 IDH1KD tx -10%, TGFb inhibitor -3% and TDP1 cell noCPT 13µM*.
Screening CN(C)CCCn1c(N)c(S(=O)(=O)c2ccccc2)c2nc3ccccc3nc21 returned HT1080NT lethal -1%, HepG2 viability -16%, TDP1 cell CPT 18µM*, HT1080 IDH1KD tx -1%, TGFb inhibitor 20% and TDP1 cell noCPT inconclusive.
Screening Clc1ccc2c(N/N=C/c3ccccc3Br)ccnc2c1 returned HT1080NT lethal inconclusive, HepG2 viability -39%, TDP1 cell CPT 7.3µM*, HT1080 IDH1KD tx inconclusive, TGFb inhibitor -6% and TDP1 cell noCPT 2.9µM*.
For COc1cc(OC)c(C(=O)N/N=C/c2ccoc2)cc1OC the results were HT1080NT lethal 1%, HepG2 viability -9%, TDP1 cell CPT -9%, HT1080 IDH1KD tx -4%, TGFb inhibitor -7% and TDP1 cell noCPT -7%.
O=C(CSc1nc2nccnc2c(=O)n1Cc1cccs1)Nc1ccccc1 was read as HT1080NT lethal -3%, HepG2 viability -42%, TDP1 cell CPT -34%, HT1080 IDH1KD tx -1%, TGFb inhibitor -6% and TDP1 cell noCPT 1%.
For Cc1cccc(CS(=O)(=O)c2nnc([C@H](Cc3ccccc3)NC(=O)OC(C)(C)C)o2)c1 the results were HT1080NT lethal 5µM*, HepG2 viability -101%, TDP1 cell CPT 1.3µM*, HT1080 IDH1KD tx 2.8µM*, TGFb inhibitor inconclusive and TDP1 cell noCPT 1.5µM*.
`O=C(NC1CCCC1)C(c1ccccc1)n1c(Cc2cc(F)cc(F)c2)nc2ccccc21` (stereo not drawn) gave HT1080NT lethal inconclusive, TDP1 cell CPT 18µM*, HT1080 IDH1KD tx inconclusive and TDP1 cell noCPT inconclusive.
`Cc1nnc(-c2ccc(N3CCOCC3)c([N+](=O)[O-])c2)o1` gave HT1080NT lethal 17%, HepG2 viability -21%, TDP1 cell CPT -26%, HT1080 IDH1KD tx 7%, TGFb inhibitor -1% and TDP1 cell noCPT -28%.
`COc1ccc(CCNCc2cc(C)n(-c3ccc(OC)cc3)c2C)cc1` gave HT1080NT lethal -24%, HepG2 viability -14%, TDP1 cell CPT 16µM*, HT1080 IDH1KD tx -20%, TGFb inhibitor -5% and TDP1 cell noCPT inconclusive.
For CCOc1ccc(S(=O)(=O)N(CC(=O)NCc2ccncc2)c2ccc(C)cc2)cc1 the results were HT1080NT lethal -1%, HepG2 viability 6%, TDP1 cell CPT inconclusive, HT1080 IDH1KD tx -25%, TGFb inhibitor -5% and TDP1 cell noCPT inconclusive.
For CCN(CC)S(=O)(=O)c1ccc(N2CCOCC2)c(NC(=O)Cc2cccc3ccccc23)c1 the results were HT1080NT lethal -1%, HepG2 viability 3%, TDP1 cell CPT inconclusive, HT1080 IDH1KD tx -7%, TGFb inhibitor -27% and TDP1 cell noCPT 16µM*.
